Most compounds without a hit are left out; they make up all but 2.4% or so of the library.
CHRM1 antagonist = human CHRM1 antagonism. P11229. CHO-K1 hM1, Fluo-8 calcium fluorescence, ACh EC80 antagonist. inhibition, % at 3 µM. 360,000 compounds, 1.3% hits. AID 588852;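 active = percent inhibition above its own plate's cutoff, namely the mean of that plate's compound wells plus 3 SD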;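 note: peak over basal fluorescence ratio during 140 s after agonist addition; 0% = ACh EC80 plus DMSO and 100% = DMSO alone without agonist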
Target sequence (P11229 whole entry, looked up): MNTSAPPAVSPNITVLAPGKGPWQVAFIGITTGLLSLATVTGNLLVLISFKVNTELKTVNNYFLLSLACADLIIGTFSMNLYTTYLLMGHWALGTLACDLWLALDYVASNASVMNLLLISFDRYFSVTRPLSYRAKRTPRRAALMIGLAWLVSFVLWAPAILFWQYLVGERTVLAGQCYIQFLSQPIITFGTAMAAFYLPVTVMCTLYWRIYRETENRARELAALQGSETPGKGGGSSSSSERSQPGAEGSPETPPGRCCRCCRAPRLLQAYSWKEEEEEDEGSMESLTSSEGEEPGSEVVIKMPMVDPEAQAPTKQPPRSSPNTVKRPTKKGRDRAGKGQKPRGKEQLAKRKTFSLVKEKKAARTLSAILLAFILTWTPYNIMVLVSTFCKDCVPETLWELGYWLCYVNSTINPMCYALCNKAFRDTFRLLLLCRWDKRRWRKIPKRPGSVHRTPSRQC
M1 ag parental = M1 agonist counterscreen hit in parental CHO-K1 cells; Fluo-8 calcium fluorescence; scaled to maximal ATP response, vehicle zero; activation, % at 3 µM; 360,000 compounds, 0.48% hits; AID 602248; in the data active = activation above about 15%;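 note: untransfected CHO-K1 host cells lacking M1 receptor as counterscreen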
CHO-K1 Ca PAM = counter-screen for M1 PAMs: effect in parental CHO-K1 cells | ATP EC20, Fluo-8 calcium fluorescence; 0% at ATP EC20, 100% at ATP max | activation, % at 3 µM | 360,000 compounds, 0.02% hits | AID 602247;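 active = activation above the run cutoff, the mean activation of all test compounds plus 3 SD, cut at about 40% in these data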;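 note: peak over basal fluorescence ratio in a 140 s read after ATP addition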
CHRM1 agonist = agonists of human M1 muscarinic receptor. P11229. CHO-K1 hM1, Fluo-8 calcium fluorescence, agonist mode; 0% DMSO, 100% acetylcholine EC100. activation, % at 3 µM. 360,000 compounds, 0.33% hits;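 active = activation above the run's mean compound activation plus 3 SD, cut at about 16% in these data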;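 note: peak over basal fluorescence ratio within a 140 s kinetic read after compound addition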
CHO-K1 Ca antag = M1 antagonist counterscreen hit in parental CHO-K1 cells. ATP-induced calcium, Fluo-8 fluorescence. inhibition, % at 3 µM. 360,000 compounds, 0.6% hits;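 active = inhibition above a per-plate cutoff, the plate's mean sample inhibition plus 3 SD, cut at about 24% in these data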;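 note: 0% = DMSO plus EC80 ATP and 100% = DMSO alone without ATP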
CHRM1 PAM = potentiates human M1 receptor response to acetylcholine; CHO-K1 hM1, Fluo-8 calcium fluorescence, ACh EC20; 0% = ACh EC20, 100% = maximal ACh; activation, % at 3 µM; 360,000 compounds, 0.088% hits; AID 588819; in the data active = activation above about 19%, passing the limit was not always enough
* hit, by the source's call.

SMILES	CHRM1 antagonist	M1 ag parental	CHO-K1 Ca PAM	CHRM1 agonist	CHO-K1 Ca antag	CHRM1 PAM
CCn1c(=O)cc(SCC(=O)Nc2cccnc2)c2ccccc21	14.8	1.1	-9.2	-2.0	24.6*	-9.8
Cc1ccnc(NS(=O)(=O)c2ccc(NC(=O)Cc3ccccc3)cc2)n1	4.3	-0.3	-9.9	-3.5	25.4*	0.4
CCOC(=O)C1CCN(C(=O)COC(=O)/C=C/c2cccc(OC)c2OC)CC1	-8.8	1.0	23.9	19.4*	-22.4	14.1
C/C(=N\NC(=O)OC(C)(C)C)c1ccccc1Br	17.4	0.3	14.2	-0.1	-16.1	-1.1
Cc1cc(OCCN2CCC(Cc3ccccc3)CC2)ccc1[N+](=O)[O-]	101.0*	3.1	17.0	-6.3	-1.5	-31.1
O=C(CSc1ncccn1)c1ccccc1Br	-1.1	0.4	-5.7	0.3	26.8*	6.7
CC[C@H](C)[C@H]1CNC(=S)N1CC1CCN(CCC23CC4CC(CC(C4)C2)C3)CC1	90.1*	0.8	14.8	-10.7	-5.5	-31.3
Cc1ccc(S(=O)(=O)N2CCOC2CNC(=O)C(=O)NCC(C)C)cc1 (centres undefined)	-28.8	0.8	1.1	3.0	-10.9	24.4*
COc1ccc(CNC(=O)C2CCCN2C)cc1OC (centres undefined)	11.2	0.3	-8.4	-1.8	-0.5	-2.6
O=C(c1ccncc1)N1CCN(CCc2ccccc2)CC1	-16.2	0.4	-4.2	-5.7	-0.1	10.6
OC(CNCCc1ccc(Cl)cc1)COc1cc(Cl)ccc1Cl (centres undefined)	18.7	1.3	-8.1	-5.0	0.6	-10.9
COc1ccc(-n2nc(C(=O)NCC(=O)NCCCN3CCCCCC3)c3ccccc3c2=O)cc1Cl	50.1*	-0.1	16.5	-0.5	-19.6	-23.4
COc1ccc(C(=O)C2CCCN(C(=O)c3cccc(N4CCCC4=O)c3)C2)cc1OC (centres undefined)	-6.2	10.4	-6.0	-3.2	3.4	5.1
NS(=O)(=O)c1ccc(CCNS(=O)(=O)c2ccc(Cl)cc2)cc1	100.8*	0.4	-5.5	-2.6	-18.9	-10.4
Cc1cccc(C(=O)NC(=S)NNC(=O)Cc2ccccc2)c1	2.5	1.2	-13.7	15.3	16.4	-5.8
Cc1c(C(c2cccc([N+](=O)[O-])c2O)c2c(C)n(C)n(-c3ccccc3)c2=O)c(=O)n(-c2ccccc2)n1C	-8.3	0.7	24.9	-6.3	-11.4	6.5
Cc1c(Cl)c([N+](=O)[O-])nn1CC(=O)Nc1c(C)n(C)n(-c2ccccc2)c1=O	27.7*	1.6	11.4	-5.6	-1.9	-12.2
c1ccc(-c2c[n+]3c(n2-c2ccccc2)SCC3)cc1	-3.8	0.2	17.2	-9.3	-6.4	0.1
CN1CCCCC1CCN1c2ccccc2Sc2ccc(S(C)=O)cc21 (centres undefined)	99.3*	-0.1	20.6	-7.5	-10.4	-25.3
CC1(C)CC(=O)c2c(oc3ccc(NS(=O)(=O)c4ccc(C(=O)O)cc4)cc23)C1	-1.0	-0.3	-17.7	4.8	24.5*	19.0
CCCN(CCC)C(=O)c1ccc2c(c1)N(CC)C(=O)c1ccccc1S2(=O)=O	42.0*	0.2	-9.5	-11.2	-3.7	-32.3
CC(C)Oc1cc(F)ccc1-c1cc(C(=O)Nc2cccc(C(F)(F)F)c2)[nH]n1	35.4*	0.0	-13.7	-4.1	11.2	-22.2
Nc1cccc(N2C(=O)c3cccc4c(N)ccc(c34)C2=O)c1	13.8	15.3*	-3.1	44.5*	-7.5	-13.8
COc1cc(OC)c(Nc2cc(C)nc3nc(C)nn23)cc1Cl	103.4*	0.5	12.1	-3.4	0.1	2.3
Clc1ccc(OCCN2CCN(c3ncnc4sccc34)CC2)cc1	25.3*	6.8	-3.8	-1.9	33.5*	-15.0
SMILES	CHRM1 antagonist	M1 ag parental	CHO-K1 Ca PAM	CHRM1 agonist	CHO-K1 Ca antag	CHRM1 PAM
CC(C)[N+](C)(C)CC(O)CN(c1ccccc1)c1ccccc1 (centres undefined)	85.5*	0.0	6.8	-8.5	-4.9	-28.0
COc1ccccc1C(=O)Nc1ccc2c(c1)nc(CN1CCN(C(C)=O)CC1)n2C	6.3	-0.6	-7.5	-2.7	24.2*	-5.6
CCCCn1c(N)c(N(CC(C)C)C(=O)C2CCN(S(=O)(=O)c3ccc(C)cc3)CC2)c(=O)[nH]c1=O	-9.1	0.9	7.6	-3.9	-10.4	7.7
CCN(CC)c1ccc(/C=C2\C(=N)N3N=C(CC(=O)N4CCOCC4)SC3=NC2=O)cc1	-8.8	3.3	21.6	7.4	2.6	3.9
CC1(C)CC(NC(=O)N2c3ccccc3Sc3ccccc32)CC(C)(C)N1	49.6*	0.9	9.9	-7.9	-7.9	-24.1
COc1ccc2c(c1)OC[C@H]1[C@H]2N2C(=O)c3cc(C)ccc3NC(=O)[C@@]2(C)[C@H]1c1ccccc1	16.6	0.5	26.1	-4.4	-26.6	-7.0
Cc1cc(F)ccc1NC(=O)c1ccc(NS(=O)(=O)c2cccs2)cc1	-9.8	0.7	24.3	-2.1	-28.9	4.0
CC1CCCCN1CC(=O)NC(c1ccccc1)c1ccccc1 (centres undefined)	60.4*	-0.4	12.7	-15.8	-2.1	-38.4
CC1CCN(CCc2nc3cc(NC(=O)C(C)C)ccc3n2C)CC1	88.2*	1.9	0.1	-11.0	-13.0	-31.6
COc1ccccc1NC(=O)N1c2ccc(F)cc2CCC1C (centres undefined)	16.7	-0.1	-8.7	-2.2	24.0*	-3.6
O=C1C2CCCN2C(=O)N1CCCCN1CCN(CCO)CC1 (centres undefined)	-7.8	0.1	21.9	-6.1	-3.8	9.7
O=C(c1ccccc1)C1CCN(C(=O)C2CCC(=O)N(Cc3ccccc3F)C2)CC1 (centres undefined)	-8.6	3.2	0.7	-0.5	-5.3	5.2
CCOc1ccccc1N(CC(=O)N1CCC(C)CC1)S(=O)(=O)c1ccc(C)cc1	31.8*	-0.6	-22.0	-6.8	8.2	-15.8
Cc1cccc(OCCCn2c(=O)sc3ccccc32)c1	14.3	-0.1	3.2	-4.9	-4.0	-2.8
COc1ccccc1Cn1c(=S)[nH]c2cc(C(=O)N3CCC(C(N)=O)CC3)ccc2c1=O	-5.5	0.3	-14.1	-3.5	2.1	5.9
Cc1ccc(S(=O)(=O)N2C[C@H]3C(=O)C[C@@H](c4ccccc4F)N(S(=O)(=O)c4ccc(C)cc4)[C@H]3C[C@H]2c2ccccc2F)cc1	-15.4	-0.1	-4.8	10.7	29.4*	18.0
Cc1ccc(NC(=O)c2cc(-c3cc(C)c(C)cc3O)n[nH]2)cc1C	-24.0	-0.5	-1.4	6.2	10.2	28.4*
CCN(CC)CC(C)(C)COC(=O)c1oc2ccccc2c1C	32.5*	0.1	-6.4	-7.1	-10.6	-21.6

From PubChem BioAssay
